Measurements reported in PubChem BioAssay (NCATS).
Results filed as inconclusive are left out. Activity calls are given as the source filed them. Calls follow the shape of the dose curve; as a rule, active = well fitted inhibition curve with a large enough effect; inconclusive = small, poorly fitted or top-dose-only effect; inactive = flat fitted curve, though single readings scatter. Where a SMILES comes first, the peptide text is derived from it.

Columns and labels:
[1] = tested on: CRL-7250; test: Cytotoxic Profiling of Annotated Libraries Using Quantitative High-Throughput Screening (AID 1296008); conditions: Five cell lines viability, CellTiter-Glo ATP luminescence, 48-72 h; max response: hits give low values; also: potency is read from the fitted curve at half-maximal effect; as to max response: % is scaled to controls: 0 for no effect and ±100 for the full control effect
Outline: (§1)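 Cytotoxicity was measured as CellTiter-Glo ATP luminescence, read after 10 min at room temperature. Compound treatment of the cells lasted 48 or 72 hr at 37 degrees Celsius in a qHTS format.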

[2] = tested on: HEK293; test: as above; conditions: Five cell lines viability, CellTiter-Glo ATP luminescence, 48-72 h; max response: hits give low values
Outline: as §1

[3] = tested on: HaCat; test: as above; conditions: Five cell lines viability, CellTiter-Glo ATP luminescence, 48-72 h; max response: hits give low values
Outline: as §1

[4] = tested on: KB-3-1; test: as above; conditions: Five cell lines viability, CellTiter-Glo ATP luminescence, 48-72 h; max response: hits give low values
Outline: as §1

[5] = tested on: NIH3T3; test: as above; conditions: Five cell lines viability, CellTiter-Glo ATP luminescence, 48-72 h; max response: hits give low values
Outline: as §1

[6] = tested on: SC27B; test: qHTS profiling for inhibitors of Plasmodium falciparum proliferation (AID 504749);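 also: 0% = DMSO vehicle and full inhibition = artemisinin control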; conditions: P. falciparum in erythrocytes, SYBR Green DNA, 72 h; series mostly up to 28.7 µM
Outline: (§2)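 In a 72 h erythrocytic culture (37 C, humidified, 5% CO2) at 2.5% hematocrit and 0.3% starting parasitemia, compounds were tested; SYBR Green I in detergent lysis buffer stained parasite DNA overnight.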

[7] = tested on: TAB109; test: as above; conditions: P. falciparum in erythrocytes, SYBR Green DNA, 72 h; series mostly up to 28.7 µM
Outline: as §2

[8] = tested on: TAB113; test: as above; conditions: P. falciparum in erythrocytes, SYBR Green DNA, 72 h; series mostly up to 28.7 µM
Outline: as §2

[9] = tested on: TAB165; test: as above; conditions: P. falciparum in erythrocytes, SYBR Green DNA, 72 h; series mostly up to 28.7 µM
Outline: as §2

[10] = tested on: W2; test: as above; conditions: P. falciparum in erythrocytes, SYBR Green DNA, 72 h; series mostly up to 28.7 µM
Outline: as §2
Also: nearly all actives have a fitted effect of over 60% in size.

CC1CCC2(C)CCC3(C)C(=CCC4C5(C)CCC(O)C(C)(C(=O)O)C5CCC43C)C2C1C (stereo not drawn)
inactive: outcome [1] | max response [2] -6.34% | outcome [3] | max response [4] 8.86% | max response [5] 4.66%

COc1cc(O)c2c(c1)C1(OC2=O)C(C)=CC(=O)C1O (stereo not drawn)
inactive: outcome [1] | max response [2] -12.8% | outcome [3] | max response [4] 7.65% | max response [5] 4.25%

CC1CCC2(C(=O)OC3OC(CO)C(O)C(O)C3O)CCC3(C)C(=CCC4C5(C)CCC(O)C(C)(CO)C5CCC43C)C2C1(C)O (stereo not drawn)
inactive: outcome [1] | max response [2] -1.85% | outcome [3] | outcome [4] | outcome [5]

COC(=O)C1=COC(OC2OC(CO)C(O)C(O)C2O)C2C(COC(=O)/C=C/c3ccc(O)cc3)C(O)C(O)C12 (stereo not drawn)
inactive: outcome [1] | max response [2] 0.595% | outcome [3] | outcome [4] | max response [5] -5.08%

Cn1cc(Nc2cnccc2C(=O)O)c2cccnc21
inactive: max response [1] 1.11% | max response [2] -5.52% | max response [3] 4.86% | outcome [4] | outcome [5]

COC(=O)[C@H](Cc1cccc(C(=N)N)c1)[C@@H](C)NC(=O)c1ccc(-c2cc[n+]([O-])cc2)cc1
inactive: max response [1] -2.22% | max response [2] 3.53% | outcome [3] | outcome [4] | max response [5] 0.404%

O=C(/C=C/c1ccc(O)cc1)OC[C@H]1O[C@H](O[C@@]2(CO)O[C@@H](CO)[C@H](O)[C@H]2O)[C@H](O)[C@@H](O)[C@@H]1O
inactive: outcome [1] | outcome [2] | max response [3] 1.8% | outcome [4] | max response [5] -0.438%

C/C=C1/C[N+](C)([O-])C2Cc3c([nH]c4ccccc34)C(=O)CC1C2C(=O)OC (stereo not drawn)
inactive: max response [1] -5.18% | max response [2] -0.509% | outcome [3] | max response [4] 8.09% | max response [5] -1.66%

CC(=O)O[C@@H]1CC2C(C)(C)C(=O)C=C[C@]2(C)C2CC[C@]3(C)C(=CC(=O)[C@@H]3c3ccoc3)[C@@]21C (stereo partly drawn)
inactive: max response [1] 0.62% | max response [2] -22.3% | outcome [3] | outcome [4] | max response [5] 0.533%

COc1ccc(N2CCN(CCCNC(=O)Cn3c(=O)c4cccn4c4c(C)ccnc43)CC2)cc1
inactive: max response [1] -6.16% | max response [2] -13.3% | outcome [3] | max response [4] 6.93% | outcome [5]

COC(=O)C[C@H]1C(C)(C)[C@H](OC(=O)C(C)C)C2CC3=C4CC(=O)O[C@@H](c5ccoc5)[C@]4(C)CCC3[C@@]1(C)C2=O (stereo partly drawn)
inactive: max response [1] 2.69% | max response [2] -10.8% | outcome [3] | max response [4] -0.987% | max response [5] 1.73%

CC(=O)OC1(C)CC(O)C2(O)C=COC(OC3OC(CO)C(O)C(O)C3O)C12 (stereo not drawn)
inactive: outcome [1] | max response [2] 4.36% | max response [3] 0.0573% | max response [4] 3.54% | outcome [5]

CCOC(=O)C(CCc1ccccc1)NC(C)C(=O)N1Cc2ccccc2CC1C(=O)O (stereo not drawn)
inactive: outcome [6] | outcome [7] | outcome [8] | outcome [9] | outcome [10] | max response [1] -6.01% | max response [2] -4.89% | max response [3] -10.9% | max response [4] -4.78% | outcome [5]

CC1(C(=O)O)CCCC2(C)C3CCC4CC3(CCC12)CC4C(=O)O (stereo not drawn)
inactive: outcome [1] | max response [2] 1.27% | outcome [3] | max response [4] 6.21% | outcome [5]

CC(=O)O[C@@H]1C=C2[C@H](CC[C@@]3(C)[C@@]2(O)CC[C@H]2Cc4c([nH]c5ccccc45)[C@@]23C)O[C@@H]1C(C)(C)O
inactive: max response [1] -3.54% | max response [2] -5.86% | outcome [3] | max response [4] 6.54% | max response [5] 3.65%

CN1CCN(C(=O)c2cc3cc(Cl)ccc3[nH]2)CC1
inactive: max response [1] -2.46% | max response [2] -8.86% | outcome [3] | max response [4] -0.0663% | outcome [5]

CC(=O)OC(C)C(C)(O)C(=O)O[C@@H]1CC[C@]2(C)CC(=O)C(=C(C)C)C[C@H]2[C@]1(C)OC(C)=O (stereo partly drawn)
inactive: max response [1] -0.377% | max response [2] 0.4% | outcome [3] | max response [4] 6.09% | max response [5] -1.04%

Cc1nnc(-c2sc(NC(=O)[C@H](C(C)C)n3c(=O)[nH]c4ccccc4c3=O)nc2C)o1
inactive: max response [1] -59.8% | max response [2] -6.7% | max response [3] -23.8% | max response [4] 8.7% | outcome [5]

CC1(C)CC[C@]2(C(=O)O[C@@H]3O[C@H](CO)[C@@H](O)[C@H](O)[C@H]3O)CC[C@]3(C)C(=CCC4[C@@]5(C)C[C@@H](O)[C@H](O)[C@@](C)(CO)C5[C@H](O)C[C@]43C)C2C1 (stereo partly drawn)
inactive: max response [1] -10.1% | max response [2] -14.5% | outcome [3] | max response [4] -2.95% | outcome [5]

C=C1CCC(OC(C)=O)C2(C)CC3OC(=O)C(C)=C3CC12 (stereo not drawn)
inactive: max response [1] -0.951% | max response [2] -10.1% | outcome [3] | max response [4] 3.31% | max response [5] -1.87%

CC(=O)C1CCC(=O)N1Cc1ccccc1 (stereo not drawn)
inactive: outcome [1] | max response [2] -9.27% | outcome [3] | max response [4] -4.66% | max response [5] 3.14%

CC(C)=C1CC2C(CCC2(C)O)C(C)(O)CC1=O (stereo not drawn)
inactive: outcome [1] | max response [2] -3.11% | max response [3] -16.7% | outcome [4] | outcome [5]

C#CCCCn1cc(-c2cccc3c2N[C@@H](C)CC(=O)N3)cn1
inactive: max response [2] -6.8% | max response [3] -14.3% | outcome [4] | outcome [5]
active: Potency [1] 18.4 µM

CCc1cccc2c3c([nH]c12)[C@@](CC)(CC(=O)O)OCC3
inactive: outcome [6] | outcome [7] | outcome [8] | outcome [9] | outcome [10] | max response [1] 0.605% | max response [2] 3.28% | outcome [3] | outcome [4] | max response [5] 1.91%

C=C(C)[C@H]1CC[C@]2(C(=O)O)CC[C@]3(C)C(CCC4[C@@]5(C)CCC(=O)C(C)(C)C5CC[C@]43C)C12 (stereo partly drawn)
inactive: max response [1] -18.5% | outcome [3] | max response [4] -14.2% | max response [5] -1.29%
active: Potency [2] 7.09 µM

O=C(O)Cc1cn([C@@H]2O[C@H](CO)[C@@H](O)[C@H](O)[C@H]2O[C@@H]2O[C@H](CO)[C@@H](O)[C@H](O)[C@H]2O)c2ccccc12
inactive: max response [1] -3.23% | outcome [3] | max response [4] 4.7% | outcome [5]

C/C=C/C=C/C(=O)OC1CC/C=C/C(O)C(O)C(CCC)OC1=O (stereo not drawn)
inactive: max response [1] -18.3% | max response [2] 4.94% | outcome [3] | max response [4] 4.6% | outcome [5]

CC1=CCC[C@@H]2[C@](CCc3ccoc3)(C(=O)O)[C@H](C)CC[C@@]12C
inactive: max response [1] -2.77% | max response [2] -3.43% | max response [3] -10.6% | max response [4] 8.82% | outcome [5]

CC1=CC(=O)CC(C)(C)C1CO[C@@H]1O[C@H](CO)[C@@H](O)[C@H](O)[C@H]1O (stereo partly drawn)
inactive: max response [1] -5.79% | max response [2] -1.36% | outcome [3] | max response [4] 7.69% | max response [5] -1.71%

CSCC[C@H](NC(=O)[C@H](CO)NC(=O)[C@H](CCC(=O)O)NC(C)=O)C(=O)N[C@H](C=O)CC(=O)O (Ac-ESMD-aldehyde)
inactive: max response [1] 3.88% | max response [2] 0.953% | outcome [3] | max response [4] 2.69% | max response [5] -20.7%

CC(=O)OC[C@]12[C@@H](OC(=O)c3ccoc3)C[C@@H]3[C@@H](OC(C)=O)[C@]1(OC3(C)C)[C@@](C)(O)C[C@H](OC(=O)c1ccoc1)[C@@H]2OC(=O)c1ccoc1
inactive: max response [1] -3.29% | max response [2] -2.85% | outcome [3] | max response [4] 2.58% | outcome [5]

CC1CCC2(NC1)OC1C(O)C3C4CCC5CC(O[C@@H]6O[C@H](CO)[C@@H](O)[C@H](O)[C@H]6O[C@@H]6O[C@@H](C)[C@H](O)[C@@H](O)[C@H]6O)CCC5(C)C4CCC3(C)C1C2C (stereo partly drawn)
inactive: max response [1] -4.87% | max response [2] 2.08% | outcome [3] | max response [4] -0.386% | outcome [5]

Cc1onc(-c2c(Cl)cccc2Cl)c1CC(=O)NCc1ccc(OCC(F)(F)F)nc1
inactive: max response [1] 0.479% | max response [2] -15.1% | max response [3] 1.93% | outcome [4] | outcome [5]

COc1cc(/C=C/C(=O)O[C@@H]2C[C@@](O)(C(=O)O)C[C@@H](O)[C@@H]2O)ccc1O
inactive: max response [1] -0.566% | max response [2] 0.393% | max response [3] -12% | max response [4] 0.239% | outcome [5]

C/C(=C\CCC1(C)C2CC3C(C2)C31C)C(=O)O (stereo not drawn)
inactive: outcome [1] | max response [2] -2.35% | outcome [3] | outcome [4] | outcome [5]

COc1cc(/C=C/C(=O)OC[C@H]2O[C@@H](OC3CC(C)=C(C(=O)O)C(C)(C)C3)[C@H](O)[C@@H](O)[C@@H]2O)cc(OC)c1O (stereo partly drawn)
inactive: max response [1] -3.13% | max response [2] -1.71% | outcome [3] | outcome [4] | outcome [5]

C[C@H]1[C@H](C)CC[C@]2(C(=O)O)CC[C@]3(C)C(=CCC4[C@@]5(C)C[C@@H](O)[C@H](O)C(C)(C)C5CC[C@]43C)[C@H]12 (stereo partly drawn)
inactive: outcome [1] | max response [2] 3.03% | max response [3] -6.87% | max response [4] -2.55% | outcome [5]

COCC1OC(OC(C)(C)C2CCC3(C)C=C(C4CCC5C4(C)CC(O)C4OC(C(C)(C)O)CCC45C)CCC3O2)C(NC(C)=O)C(O)C1O (stereo not drawn)
inactive: outcome [1] | max response [2] 2.29% | outcome [3] | max response [4] 7.28% | max response [5] 1.37%

O=C(Nc1cc(-c2ccccc2)nn1-c1ccccc1)c1ccc([N+](=O)[O-])cc1
inactive: max response [1] -6.57% | max response [2] -12.1% | max response [3] 1.9% | max response [4] -7.82% | outcome [5]

C=CC(C)(O)C1CC2C3(C)CCCC(C)(C)C3C(O)C(O)C2(C)O1 (stereo not drawn)
inactive: max response [1] -10.8% | max response [2] 3.38% | outcome [3] | outcome [4] | max response [5] -13.6%

Cc1cc(CNC(=O)c2cc(C(=O)NCc3ccc(F)c(C)c3)ncn2)ccc1F
inactive: max response [1] 4.78% | max response [3] -0.507% | outcome [4] | outcome [5]
